# Experiments:
# Assay in all cases: DAPPL (digital affinity profiling via proximity ligation, sequencing); 10 mM Tris-HCl pH 7.5, 50 mM NaCl, 1 mM DTT, 4% glycerol, room temperature, 30 min; GST-TFs on glutathione beads, 16-mer random dsDNA library, 0.1% formaldehyde crosslink after washing; high values mean tight binding
# Conditions in all cases: protein: recombinant; tags: N-terminal GST; dsDNA, one strand shown
# [1] = biological target: ELF4 (Homo sapiens, UniProt Q99607 1-663)
# How it was run: (§1)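 Pools were built from human transcription factors expressed in yeast as GST fusions, captured on glutathione beads and DNA-barcoded, along with a tag-only sample. Incubation with 200 nmole of a 16-mer random double-stranded DNA library lasted 30 min at room temperature in Tris/NaCl/DTT/glycerol buffer, and was followed by washing, 0.1% formaldehyde crosslinking, proximity ligation, PCR amplification and Illumina NextSeq500 sequencing. Binding signal is the quotient of each hexamer's read frequency for a factor and its frequency for the tag-only sample.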
# [2] = biological target: T1, ETV2 (Homo sapiens, UniProt O00321 1-342)
# T1 sequence: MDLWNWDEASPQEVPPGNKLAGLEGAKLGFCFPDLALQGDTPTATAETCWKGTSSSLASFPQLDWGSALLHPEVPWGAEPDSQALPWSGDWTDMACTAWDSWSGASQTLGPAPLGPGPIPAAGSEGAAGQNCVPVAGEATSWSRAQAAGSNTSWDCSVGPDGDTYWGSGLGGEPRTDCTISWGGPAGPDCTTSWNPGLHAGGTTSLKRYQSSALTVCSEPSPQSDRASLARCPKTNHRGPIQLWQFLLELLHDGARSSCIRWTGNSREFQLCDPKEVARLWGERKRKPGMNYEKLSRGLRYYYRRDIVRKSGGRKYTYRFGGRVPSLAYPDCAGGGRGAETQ
# How it was run: as §1
# [3] = biological target: T2, ELF3 (Homo sapiens, UniProt P78545 1-371)
# T2 sequence: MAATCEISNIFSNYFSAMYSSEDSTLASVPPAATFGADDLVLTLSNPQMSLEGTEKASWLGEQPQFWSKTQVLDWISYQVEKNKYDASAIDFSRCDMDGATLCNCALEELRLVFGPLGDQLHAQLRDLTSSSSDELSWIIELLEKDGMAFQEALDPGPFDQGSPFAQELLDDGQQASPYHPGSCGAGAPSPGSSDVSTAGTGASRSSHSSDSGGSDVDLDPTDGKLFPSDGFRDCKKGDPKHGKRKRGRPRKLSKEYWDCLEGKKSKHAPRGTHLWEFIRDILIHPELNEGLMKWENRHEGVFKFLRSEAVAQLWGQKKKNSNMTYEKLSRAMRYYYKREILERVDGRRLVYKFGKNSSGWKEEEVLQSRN
# How it was run: as §1
# [4] = biological target: ETV1 (Homo sapiens, UniProt P50549 1-477)
# How it was run: as §1
# [5] = biological target: T3, ERF (Homo sapiens, UniProt P50548 1-548)
# T3 sequence: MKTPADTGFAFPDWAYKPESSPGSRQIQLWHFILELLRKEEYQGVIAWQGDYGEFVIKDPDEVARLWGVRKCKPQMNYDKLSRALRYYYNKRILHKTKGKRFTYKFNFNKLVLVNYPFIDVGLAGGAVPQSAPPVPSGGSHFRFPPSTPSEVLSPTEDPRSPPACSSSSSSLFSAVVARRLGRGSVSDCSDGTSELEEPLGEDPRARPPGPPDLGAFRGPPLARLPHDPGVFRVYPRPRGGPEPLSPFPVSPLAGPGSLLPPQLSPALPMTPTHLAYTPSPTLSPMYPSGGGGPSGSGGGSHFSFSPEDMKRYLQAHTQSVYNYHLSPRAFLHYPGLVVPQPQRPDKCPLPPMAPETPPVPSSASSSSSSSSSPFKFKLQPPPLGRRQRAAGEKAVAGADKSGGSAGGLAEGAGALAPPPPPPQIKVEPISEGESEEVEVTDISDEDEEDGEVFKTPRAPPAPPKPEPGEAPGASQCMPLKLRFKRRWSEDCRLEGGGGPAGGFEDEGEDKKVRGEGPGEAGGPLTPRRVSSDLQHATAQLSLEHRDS
# How it was run: as §1
# [6] = biological target: T4, ETV3L (Homo sapiens, UniProt Q6ZN32 1-361)
# T4 sequence: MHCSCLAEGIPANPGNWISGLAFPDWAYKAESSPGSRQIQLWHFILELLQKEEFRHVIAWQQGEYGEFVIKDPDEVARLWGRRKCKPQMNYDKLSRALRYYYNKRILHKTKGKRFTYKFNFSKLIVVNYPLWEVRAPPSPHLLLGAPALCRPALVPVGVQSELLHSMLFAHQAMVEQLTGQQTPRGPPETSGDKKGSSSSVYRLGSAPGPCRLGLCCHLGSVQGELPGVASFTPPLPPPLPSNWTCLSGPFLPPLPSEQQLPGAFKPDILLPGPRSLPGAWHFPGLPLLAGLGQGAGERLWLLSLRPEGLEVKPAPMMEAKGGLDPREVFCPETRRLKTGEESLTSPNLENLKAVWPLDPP
# How it was run: as §1
# [7] = biological target: T5, ETS2 (Homo sapiens, UniProt P15036 1-469)
# T5 sequence: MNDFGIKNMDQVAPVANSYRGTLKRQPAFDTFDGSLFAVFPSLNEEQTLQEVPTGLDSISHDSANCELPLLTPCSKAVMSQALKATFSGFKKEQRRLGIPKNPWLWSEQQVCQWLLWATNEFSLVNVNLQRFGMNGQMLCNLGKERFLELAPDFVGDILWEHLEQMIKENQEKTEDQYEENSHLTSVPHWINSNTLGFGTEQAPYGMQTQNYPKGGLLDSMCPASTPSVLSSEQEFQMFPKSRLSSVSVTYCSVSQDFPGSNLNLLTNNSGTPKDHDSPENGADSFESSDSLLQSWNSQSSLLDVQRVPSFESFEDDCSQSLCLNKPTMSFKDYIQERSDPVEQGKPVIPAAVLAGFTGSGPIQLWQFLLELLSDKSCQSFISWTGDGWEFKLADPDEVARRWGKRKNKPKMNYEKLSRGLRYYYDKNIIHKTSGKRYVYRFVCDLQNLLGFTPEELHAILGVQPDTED
# How it was run: as §1
# [8] = biological target: T6, ETV7 (Homo sapiens, UniProt Q9Y603 1-341)
# T6 sequence: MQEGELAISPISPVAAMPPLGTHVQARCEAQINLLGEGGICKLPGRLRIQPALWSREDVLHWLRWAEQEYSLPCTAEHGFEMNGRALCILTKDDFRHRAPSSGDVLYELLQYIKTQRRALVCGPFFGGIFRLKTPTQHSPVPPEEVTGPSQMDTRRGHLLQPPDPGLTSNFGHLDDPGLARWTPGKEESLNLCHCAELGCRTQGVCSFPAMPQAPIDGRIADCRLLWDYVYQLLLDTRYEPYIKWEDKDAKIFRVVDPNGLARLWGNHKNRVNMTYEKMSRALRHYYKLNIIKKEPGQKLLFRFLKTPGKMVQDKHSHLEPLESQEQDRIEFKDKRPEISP
# How it was run: as §1
# [9] = biological target: T7, ETV3 (Homo sapiens, UniProt P41162-2 1-143)
# T7 sequence: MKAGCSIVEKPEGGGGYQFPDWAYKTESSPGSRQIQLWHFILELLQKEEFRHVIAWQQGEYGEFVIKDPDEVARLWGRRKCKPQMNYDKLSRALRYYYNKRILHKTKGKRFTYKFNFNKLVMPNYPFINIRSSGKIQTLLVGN
# How it was run: as §1
# [10] = biological target: ETV6 (Homo sapiens, UniProt P41212 1-452)
# How it was run: as §1
# Sequence of ELF4 (Q99607 whole entry, the tested form may be a part): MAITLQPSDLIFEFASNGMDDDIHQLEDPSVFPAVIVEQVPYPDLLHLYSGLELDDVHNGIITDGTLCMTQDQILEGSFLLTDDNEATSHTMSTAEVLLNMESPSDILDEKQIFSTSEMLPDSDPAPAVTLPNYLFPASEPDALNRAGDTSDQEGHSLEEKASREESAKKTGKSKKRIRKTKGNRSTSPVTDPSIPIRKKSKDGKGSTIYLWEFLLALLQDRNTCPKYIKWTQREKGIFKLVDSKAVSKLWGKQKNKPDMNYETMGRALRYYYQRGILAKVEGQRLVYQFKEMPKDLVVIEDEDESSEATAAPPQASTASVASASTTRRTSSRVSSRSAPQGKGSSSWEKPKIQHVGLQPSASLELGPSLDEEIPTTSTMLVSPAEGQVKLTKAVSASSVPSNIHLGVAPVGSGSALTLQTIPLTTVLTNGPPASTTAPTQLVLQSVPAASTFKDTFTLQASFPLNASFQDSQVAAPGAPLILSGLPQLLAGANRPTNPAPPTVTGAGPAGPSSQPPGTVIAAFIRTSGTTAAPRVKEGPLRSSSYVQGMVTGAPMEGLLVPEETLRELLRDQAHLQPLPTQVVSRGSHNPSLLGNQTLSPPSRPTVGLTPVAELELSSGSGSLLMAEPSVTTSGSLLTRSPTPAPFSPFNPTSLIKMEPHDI
# Sequence of ETV1 (P50549 whole entry): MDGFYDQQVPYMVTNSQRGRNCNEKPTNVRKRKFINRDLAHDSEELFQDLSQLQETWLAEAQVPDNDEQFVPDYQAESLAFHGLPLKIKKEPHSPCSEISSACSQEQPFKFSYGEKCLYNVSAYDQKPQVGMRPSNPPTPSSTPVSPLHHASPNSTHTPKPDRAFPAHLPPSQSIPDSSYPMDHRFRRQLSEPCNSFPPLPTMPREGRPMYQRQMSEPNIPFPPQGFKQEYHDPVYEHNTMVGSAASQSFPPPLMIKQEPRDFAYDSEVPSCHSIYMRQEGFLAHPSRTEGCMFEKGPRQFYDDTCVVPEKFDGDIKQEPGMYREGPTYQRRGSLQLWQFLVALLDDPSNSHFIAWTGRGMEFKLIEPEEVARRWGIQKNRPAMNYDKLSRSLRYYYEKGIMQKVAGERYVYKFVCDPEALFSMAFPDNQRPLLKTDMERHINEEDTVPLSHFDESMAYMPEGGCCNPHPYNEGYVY
# Sequence of ETV6 (P41212 whole entry): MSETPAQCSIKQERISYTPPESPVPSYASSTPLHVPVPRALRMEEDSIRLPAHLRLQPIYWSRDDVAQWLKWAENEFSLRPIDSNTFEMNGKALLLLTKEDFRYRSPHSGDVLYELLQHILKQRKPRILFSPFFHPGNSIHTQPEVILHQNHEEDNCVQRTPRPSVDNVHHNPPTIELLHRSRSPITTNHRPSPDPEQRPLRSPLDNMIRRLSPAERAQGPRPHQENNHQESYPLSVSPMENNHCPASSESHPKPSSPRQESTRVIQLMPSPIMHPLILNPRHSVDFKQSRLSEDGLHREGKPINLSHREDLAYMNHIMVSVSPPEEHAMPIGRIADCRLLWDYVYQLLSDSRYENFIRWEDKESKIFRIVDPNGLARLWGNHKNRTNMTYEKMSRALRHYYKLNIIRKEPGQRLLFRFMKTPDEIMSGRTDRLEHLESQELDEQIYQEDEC
sequence,measurement,setting,value
TCATAC,binding signal,[1],"1.07 fold enrichment (6-mer frequency, TF over GST control)"
same,binding signal,[2],"1.15 fold enrichment (6-mer frequency, TF over GST control)"
same,binding signal,[3],"1.08 fold enrichment (6-mer frequency, TF over GST control)"
same,binding signal,[4],"1.14 fold enrichment (6-mer frequency, TF over GST control)"
same,binding signal,[5],"1.2 fold enrichment (6-mer frequency, TF over GST control)"
same,binding signal,[6],"1.13 fold enrichment (6-mer frequency, TF over GST control)"
same,binding signal,[7],"1.06 fold enrichment (6-mer frequency, TF over GST control)"
same,binding signal,[8],"1.09 fold enrichment (6-mer frequency, TF over GST control)"
same,binding signal,[9],"1.01 fold enrichment (6-mer frequency, TF over GST control)"
same,binding signal,[10],"1.01 fold enrichment (6-mer frequency, TF over GST control)"

# From publication PMC7862700, “An all-to-all approach to the identification of sequence-specific readers for epigenetic DNA modifications on cytosine”
